Source: PubChem BioAssay (NCI)
Values joined by “and” are separate entries in the source; they are usually repeats but may differ in a detail not shown here. Equal values may be shown once. About 83,000 compounds went through this panel and 20% of them were active in at least one assay; those are over-represented in the sample as a whole.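 Method: cells in 96-well plates; compound added at one concentration; 48 h incubation; percent growth measured; values under 10 scored active.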 Active and inactive are the calls of the source.

How the values were obtained:
Assay in all cases: NCI-60 one-dose screen, 48 h (100 = growth as untreated, 0 = no growth, -100 = all killed)
Settings in all cases: 10 µM unless noted
[1] = test system: NCI-H23 lung
[2] = test system: NCI-H226 lung
[3] = test system: NCI-H322M lung
[4] = test system: HOP-62 NSCLC
[5] = test system: NCI-H460 lung
[6] = test system: HOP-92 NSCLC
[7] = test system: NCI-H522 lung
[8] = test system: A549/ATCC NSCLC
[9] = test system: 786-0 renal
[10] = test system: COLO 205 colon
[11] = test system: DU-145 prostate
[12] = test system: K-562 leukemia
[13] = test system: MALME-3M melanoma
[14] = test system: MDA-MB-231 breast
[15] = test system: RXF 393 renal
[16] = test system: SF-268 CNS
[17] = test system: SF-295 CNS
[18] = test system: SF-539 CNS
[19] = test system: UACC-257 melanoma
[20] = test system: M14 melanoma

Row | Compound | growth [1] | growth [2] | growth [3] | growth [4] | growth [5] | growth [6] | growth [7] | growth [8] | growth [9] | growth [10] | growth [11] | growth [12] | growth [13] | growth [14] | growth [15] | growth [16] | growth [17] | growth [18] | growth [19] | growth [20]
1 | O=S1(=O)CC(Br)C(Br)C1 (configuration not stated) | 61.3% (inactive) and 97.8% (inactive) | 40.7% (inactive) and 113% (inactive) | 104% (inactive) and 108% (inactive) | 104% (inactive) and 116% (inactive) | 107% (inactive) and 97.5% (inactive) | 5.91% (active) and 37.5% (inactive) | -48.2% (active) | 95.4% (inactive) and 95% (inactive) | 101% (inactive) and 82.1% (inactive) | 41.1% (inactive) and 58.3% (inactive) | 72.3% (inactive) and 129% (inactive) | 47% (inactive) and 69.7% (inactive) | 19.9% (inactive) and 53.1% (inactive) | 88% (inactive) and 103% (inactive) | 40.1% (inactive) and 67.5% (inactive) | 109% (inactive) and 129% (inactive) | 111% (inactive) and 99.8% (inactive) | 97.6% (inactive) and 99.1% (inactive) | 71.5% (inactive) and 64.7% (inactive) | 73.2% (inactive) and 87.5% (inactive)
2 | Oc1ccc(/C=C/c2ccccc2)cc1 | 73.2% (inactive) and 76.4% (inactive) | 104% (inactive) and 103% (inactive) | 77.6% (inactive) and 83.4% (inactive) | 109% (inactive) and 87.9% (inactive) | 73.4% (inactive) and 61.5% (inactive) | 95.7% (inactive) | 72.1% (inactive) and 29.2% (inactive) | 76.1% (inactive) and 59.9% (inactive) | 32.8% (inactive) and 45.1% (inactive) | 104% (inactive) and 132% (inactive) | 50.9% (inactive) and 58.4% (inactive) | 64.7% (inactive) and 58.4% (inactive) | 97.9% (inactive) and 71.7% (inactive) | 57.4% (inactive) and 47.1% (inactive) | 75.9% (inactive) and 91% (inactive) | 53.7% (inactive) and 62.5% (inactive) | 82.8% (inactive) and 81% (inactive) | 79.6% (inactive) and 68.7% (inactive) | 100% (inactive) and 87.9% (inactive) | 68% (inactive) and 73.4% (inactive)
3 | O=C(/C=C\c1ccnc2ccccc12)c1ccc([N+](=O)[O-])cc1 | 91.4% (inactive) and 63% (inactive) | 85.3% (inactive) and 68.5% (inactive) | 112% (inactive) and 115% (inactive) | 104% (inactive) and 77.9% (inactive) | 99.7% (inactive) and 79.8% (inactive) | 78% (inactive) and 58% (inactive) | 36.7% (inactive) and 67.7% (inactive) | – | 88.8% (inactive) and 81.4% (inactive) | 118% (inactive) and 105% (inactive) | 101% (inactive) and 96% (inactive) | 55.1% (inactive) and 8.08% (active) | 101% (inactive) and 85.5% (inactive) | 84.1% (inactive) and 93.2% (inactive) | 107% (inactive) and 75.7% (inactive) | 105% (inactive) and 91.6% (inactive) | 82.6% (inactive) | 85.2% (inactive) | 90% (inactive) and 65.8% (inactive) | 90.7% (inactive) and 79.5% (inactive)
4 | CCCCCn1sc(=O)n(Cc2ccc(CNC(=O)C(C)c3ccc(CC(C)C)cc3)cc2)c1=O (configuration not stated) | 102% (inactive) and -73.4% (active) | 94.3% (inactive) and 37.3% (inactive) | 99.5% (inactive) and 67.6% (inactive) | 99.1% (inactive) and -43.2% (active) | 102% (inactive) and 22.9% (inactive) | 73.6% (inactive) and -66.2% (active) | 85.4% (inactive) and -59.6% (active) | 97.4% (inactive) and -19.1% (active) | 95.8% (inactive) and -86.5% (active) | 122% (inactive) and -57.5% (active) | 99.9% (inactive) and -93.4% (active) | 2.12% (active) | 99.8% (inactive) and -72.1% (active) | 93.3% (inactive) and -54.7% (active) | -91.7% (active) | 94.5% (inactive) and -59.7% (active) | 94.3% (inactive) and 47.1% (inactive) | 93.6% (inactive) and -92.8% (active) | 96.7% (inactive) and -19.5% (active) | 95.2% (inactive) and -67.6% (active)
5 | COc1ccc2cc3[n+](cc2c1OC)CCc1cc2c(cc1-3)OCO2 | 43.4% (inactive) and 50.4% (inactive) | 73.8% (inactive) and 79.5% (inactive) | 96% (inactive) and 99.4% (inactive) | 43.9% (inactive) and 85.4% (inactive) | 75.9% (inactive) and 88.9% (inactive) | 76.1% (inactive) and 20.6% (inactive) | 68.7% (inactive) and 53% (inactive) | 75.1% (inactive) and 59.4% (inactive) | 73.5% (inactive) and 66.9% (inactive) | 59.5% (inactive) and 68.4% (inactive) | 92.5% (inactive) and 78.4% (inactive) | 41.1% (inactive) and 40% (inactive) | 31.6% (inactive) and 42% (inactive) | 81.7% (inactive) and 87.5% (inactive) | 89.1% (inactive) and 60.9% (inactive) | 42.9% (inactive) and 40.7% (inactive) | 19.3% (inactive) and 45.1% (inactive) | 68.6% (inactive) and 82.9% (inactive) | 48.1% (inactive) and 88.5% (inactive) | 83.2% (inactive) and 110% (inactive)
6 | COc1ccc(NC(=S)Nc2ccccn2)cc1 | 96% (inactive) | 86.2% (inactive) | 97% (inactive) | 97.9% (inactive) | 100% (inactive) | 77% (inactive) | 98.4% (inactive) | – | 90.4% (inactive) | 110% (inactive) | 93% (inactive) | 87.1% (inactive) | 80.6% (inactive) | 99% (inactive) | 121% (inactive) | 90.7% (inactive) | 94.6% (inactive) | 109% (inactive) | 104% (inactive) | 106% (inactive)
7 | COc1cc2nc(N3CCC[C@@H](NC(=O)C4COc5ccccc5O4)C3)nc(N)c2cc1OC (some centres not stated) | 99.6% (inactive) and 99.7% (inactive) | 102% (inactive) and 99.7% (inactive) | 96.1% (inactive) and 102% (inactive) | 107% (inactive) and 102% (inactive) | 105% (inactive) and 107% (inactive) | 87% (inactive) and 83% (inactive) | 96.4% (inactive) and 93.9% (inactive) | 95.7% (inactive) and 93.9% (inactive) | 97.4% (inactive) and 96.9% (inactive) | 108% (inactive) and 107% (inactive) | 107% (inactive) and 108% (inactive) | 97.1% (inactive) and 94.1% (inactive) | 101% (inactive) and 109% (inactive) | 104% (inactive) and 106% (inactive) | 105% (inactive) and 88.6% (inactive) | 105% (inactive) and 103% (inactive) | – | 104% (inactive) and 101% (inactive) | 93.5% (inactive) and 92% (inactive) | 105% (inactive) and 101% (inactive)
8 | C/C(=N\NC(=O)c1ccncc1)c1ccccc1O | 42.5% (inactive) and 30.4% (inactive) | 54.5% (inactive) and 58.8% (inactive) | 30.3% (inactive) and 20.7% (inactive) | 34.3% (inactive) and 33.7% (inactive) | 19.3% (inactive) and 14% (inactive) | 44.5% (inactive) and 36.7% (inactive) | 8.84% (active) | 36.4% (inactive) and 40% (inactive) | 31.4% (inactive) and 22.6% (inactive) | 13.9% (inactive) and 8.85% (active) | 40.8% (inactive) and 45.2% (inactive) | 35.6% (inactive) and 35.4% (inactive) | 65.6% (inactive) and 53.4% (inactive) | 34.9% (inactive) and 36.2% (inactive) | 63.6% (inactive) and 75.4% (inactive) | 37.1% (inactive) and 40.5% (inactive) | 40.2% (inactive) and 39.3% (inactive) | 52.9% (inactive) and 30.2% (inactive) | 43.9% (inactive) and 25.1% (inactive) | 27.5% (inactive) and 33.5% (inactive)
